From PubChem BioAssay come the findings set out here.

The test system of experiment [1] is Hepatitis C virus NS3 helicase. As to the kind of experiment: blockers of NS3h binding to ssDNA – biochemical, fluorescence polarization, LOPAC1280 library, primary screen (AID 687035; in the data active = inhibition above about 37%). The note with it: Purified HCV NS3 helicase, Cy5-dT15 ssDNA binding fluorescence polarization; stronger effect = higher value; concentration not given here. (In fluorescence polarisation assays a small probe gives low polarisation when free and higher when bound to something large.)

The nature of experiment [2]: compounds altering Cy5-DNA-NS3h complex signal – biochemical, LOPAC1280, artefact control for HCV NS3 helicase inhibitor project (AID 687037; call rule not given here). The note with it: Cy5-DNA-NS3h complex fluorescence interference counterscreen.
Experiment [3] is described as follows: Wnt pathway potentiators raising nuclear beta-catenin – imaging, WNT3A-conditioned medium, mouse C2C12, NPC library, primary screen (AID 1117326; in the data active = nuclear beta-catenin stimulation mostly above about 4.2%, no sharp cut-off; inactive = mostly below about 10%). The note with it: stronger effect = higher value.
Experiment [4] can be described thus: stimulators of insulin release from INS-1E, primary screen, cell-based, 5 mM glucose, NPC library (AID 1117329;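 active = compound raises insulin release from rat beta cells at 5 mM glucose, no numeric limit stated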). The note with it: rat INS-1E insulin secretion, at 10 µM, stronger effect = higher value.
A short description of experiment [5]: growth inhibition of GSK3B-pretreated HCT116 cells – cell-based, CellTiter-Glo, 0.2 to 20 µM (AID 1117336;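 active = compounds lowering colon cancer cell viability after pretreatment blocking the GSK3B kinase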). The note with it: HCT116 viability after GSK3B inhibitor, at 20 µM, stronger effect = higher value.
Experiment [6] is described as follows: inhibition of endothelial tube formation, primary screen, imaging, VEGF stimulated, CD31 staining, tube area, NPC library (AID 1117340;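 active = compound that reduces growth-factor-driven endothelial tube area in a mixed cell culture, no cutoff stated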). The note with it: VEGF-stimulated ADSC/ECFC co-culture, at 10 µM, stronger effect = higher value.
Experiment [7] can be described thus: GLP1 release stimulators, primary, NCI-H716, NPC library (AID 1117341;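 active = compound raises GLP1 secretion from the human gut endocrine cells, with no numeric limit stated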). The note with it: NCI-H716 cells, at 10 µM, stronger effect = higher value.
A short description of experiment [8]: HCT116 colon cancer cell growth inhibition, primary screen, CellTiter-Glo luminescence, NPC library (AID 1117342;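 active = compounds that lower survival of HCT116 colon cancer cells in the luminescence readout, no numeric limit stated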). The note with it: at 20 µM (top of the series). In general terms: Cellular ATP, detected with luciferase, serves as a proxy for viable cell number.
Experiment [9] can be described thus: reduced SW480 viability measured with CellTiter-Glo, NPC library, primary (AID 1117343;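 active = compounds that lower viability of the colon cancer cells in the luminescence readout, with no numeric limit stated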). As to conditions: CellTiter-Glo luminescence; at 20 µM (top of the series).
Experiment [10] can be described thus: NPC library primary testing for decreased DLD-1 cell viability via CellTiter-Glo (AID 1117346;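 active = compounds that lower survival of DLD-1 colon cancer cells in the luminescence readout, no cutoff given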). As to conditions: DLD-1 viability, CellTiter-Glo luminescence; at 20 µM (top of the series).
For experiment [11], the system named is Aerobactin synthetase IucA (Klebsiella pneumoniae, hypervirulent). As to the kind of experiment: biochemical IucA inhibition screen of LOPAC library by absorbance (AID 1346212; call rule not given here;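 note: 100% = no compound wells and 0% = no enzyme wells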). As to conditions: IucA enzyme assay, absorbance (OD) readout; stronger effect = lower value;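 tested at 8 µM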.
Experiment [12] can be described thus: viability loss with induced miR-34 in A549 – imaging, A549 dox-inducible miR-34, nuclei and caspase counts, primary screen (AID 1347080). The note with it: A549 miR-34 inducible, Hoechst nuclei count, 48 h.
Experiment [13] can be described thus: MELAS cybrid and Rieske KO viability enhancers – cell-based, MELAS cybrids, Rieske KO mouse fibroblasts, CellTiter-Glo, primary screen (AID 1508586;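 active = mean z-score across replicates of 1.96 or higher in either the MELAS or the Rieske mutant cell line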;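 note: z relative to plate mean and SD of compound and empty wells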). The note with it: low glucose.
Experiment [14] concerns the target NAD(+) hydrolase SARM1 (Homo sapiens) (UniProt Q6SZW1). The experiment can be described thus: blocking NAD cleavage by SARM1 SAM-TIR – cell lysate, NAD-Glo luminescence (AID 1508614;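 active = compound whose remaining NAD level is above about 45 nM, limit read from the data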;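 note: higher remaining NAD means stronger inhibition of SARM1 NADase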). As to conditions: SAM-TIR HEK293T lysate NADase, at 1 µM, stronger effect = higher value.
The nature of experiment [15]: galactose survival enhancers in mitochondrial complex I cybrids – cell-based, galactose medium, ATP luminescence, primary screen (AID 1645843;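 active = z-score of at least 1.8 in each of two replicates, scored against plate mean and spread of sample wells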;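 note: positive z means more ATP and so rescue of galactose-driven cybrid death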). The note with it: complex I mutant cybrid cells, 72 h, stronger effect = higher value.
A short description of experiment [16]: P. berghei load reduction in hepatocytes – cell-based, HepG2, luciferase luminescence, HepG2 viability, primary screen (AID 624349; in the data active = parasite load remaining mostly below about 12%, no sharp cut-off; inactive = mostly above about 10%;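 note: 100% = mean of DMSO negative control wells on the same plate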). As to conditions: P. berghei liver stage in HepG2, luciferase luminescence, concentration not given here; parasite load remaining: stronger effect = lower value; viability: measured here: HepG2 viability without parasites.
A short description of experiment [17]: EMT-state selective cytotoxicity in co-culture – imaging, PC-3E GFP, TEM4-18 mCherry, primary screen (AID 1345086;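 active = compounds killing one labelled cell type while sparing the other, by normalised counts and ratio limits, not self-fluorescent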;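 note: cells exposed to compound for 72 h before imaging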;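 for red/green cell ratio (normalised): normalised mesenchymal count divided by normalised epithelial count so high means epithelial killing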). As to conditions: PC-3E GFP / TEM4-18 mCherry co-culture, imaging cell counts, at 1 µM.
The mark [18] stands for this setting: measured here: relative caspase fold change +Dox/-Dox.
Setting [19] is: measured here: total cells with miR-34 induction, stronger effect = lower value.
[20] abbreviates: measured here: total cells without miR-34 induction.
Where [21] appears, read: MELAS cybrid survival, CellTiter-Glo 48 h, stronger effect = higher value.
[22] abbreviates: Rieske KO mouse fibroblast survival, CellTiter-Glo 72 h.

“And” between values parts separate entries of the source, which are not always exact repeats. Equal entries are not always repeated. The source made the active and inactive calls.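 Rule for the calls, unless noted: active = compounds whose cell count with miR-34 switched on is under 0.7 times the count with it off; inactive = the rest.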

Chain of NAD(+) hydrolase SARM1 (Homo sapiens) (Q6SZW1 whole entry, looked up): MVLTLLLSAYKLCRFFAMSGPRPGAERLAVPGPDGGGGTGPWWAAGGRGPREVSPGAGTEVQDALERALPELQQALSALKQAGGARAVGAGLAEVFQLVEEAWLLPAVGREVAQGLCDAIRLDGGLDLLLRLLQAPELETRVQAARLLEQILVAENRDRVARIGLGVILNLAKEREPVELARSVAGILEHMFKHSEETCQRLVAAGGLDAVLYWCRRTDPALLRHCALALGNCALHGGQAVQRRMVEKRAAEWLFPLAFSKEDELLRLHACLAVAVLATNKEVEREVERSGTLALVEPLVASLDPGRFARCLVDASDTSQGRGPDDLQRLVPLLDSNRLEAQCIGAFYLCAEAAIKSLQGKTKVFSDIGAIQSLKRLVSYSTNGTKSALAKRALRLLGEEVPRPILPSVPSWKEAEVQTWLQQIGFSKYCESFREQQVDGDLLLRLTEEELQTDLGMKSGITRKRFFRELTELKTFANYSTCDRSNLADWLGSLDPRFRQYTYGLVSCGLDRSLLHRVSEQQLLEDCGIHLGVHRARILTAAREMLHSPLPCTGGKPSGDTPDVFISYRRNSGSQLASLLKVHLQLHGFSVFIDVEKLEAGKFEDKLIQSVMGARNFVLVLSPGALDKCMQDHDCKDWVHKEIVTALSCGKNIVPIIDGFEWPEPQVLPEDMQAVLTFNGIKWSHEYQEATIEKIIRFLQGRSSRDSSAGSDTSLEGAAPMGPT

What is called inhibition is the relative decrease from the control value, in per cent. What is called remaining activity is the signal under treatment as a percentage of the control signal. For `Cc1cccc(C)c1NC(=O)CN1CCCC1=O`, in [1], the inhibition was -5% (inactive). The fluorescence ratio (interference) in experiment [2] was 1 (inactive). Also, the nuclear beta-catenin stimulation in [3] (at 10 µM) is -1.9% (inactive); in experiment [3] (stimulation, at 2 µM), 0.9%. In addition, the insulin secretion stimulation in [4] was 1.6% (inactive). Besides, the viability decrease in experiment [5] was 0.1% (inactive). The tube area decrease in experiment [6] was -2.5% (inactive). Moreover, in [7], the GLP1 secretion stimulation was -2.4% (inactive). Moreover, the inhibition of viability in experiment [8] is 0.2% (inactive). Further, the values for the viability decrease (inhibition) in experiment [9] and in [10] were 0.5% (inactive) and -10.5% (inactive), respectively. Besides, the remaining activity in experiment [11] was 106% (inactive). Also, the fold change in experiment [12] (stronger effect = lower value) is 0.975 (inactive) and 0.928 (inactive); in experiment [12] (setting [18]) it was 1.2 and 0.724. Also, the cell count in [12] (setting [19]) is 10700 and 8710; in experiment [12] (setting [20]), 11000 and 9380. In addition, the z-score in [13] (setting [21]) is -0.209 (inactive); in experiment [13] (setting [22]), 0.685; in experiment [15] it was 0.43 (inactive). The remaining NAD in [14] was 10 nM (inactive).

For orientation: viability means a read-out of living cells in per cent, often relative to untreated cells. As to `COP(=O)(OC)OC=C(Cl)Cl`, in [16], the parasite load remaining is 43.6% (inactive). The viability in experiment [16] stood at 96%. Besides, the nuclear beta-catenin stimulation in experiment [3] (at 10 µM) is -0.5% (inactive); in [3] (stimulation, at 2 µM), -1.3%. In addition, the insulin secretion stimulation in experiment [4] was -1.6% (inactive). The viability decrease in experiment [5] was 37% (inactive). Also, in experiment [6], the tube area decrease is -16.8% (inactive). For the same molecule, the GLP1 secretion stimulation in experiment [7] is -1.2% (inactive). Besides, the inhibition of viability in experiment [8] was -1.53% (inactive). Moreover, the viability decrease (inhibition) is 26.8% (inactive) in [9] and -3.8% (inactive) in experiment [10]. The red/green cell ratio (normalised) in [17] (actives lie on both sides, counts scaled to control wells, 1 = unselective) is 1.1 (inactive). Moreover, the normalised cell number in experiment [17] (measured here: epithelial PC-3E GFP cell survival) came out at 1.09; in [17] (measured here: mesenchymal TEM4-18 mCherry cell survival), 1.2. In addition, the fold change in experiment [12] (stronger effect = lower value, cell number ratio, induced over uninduced) was 0.895 (inactive); in experiment [12] (setting [18]), 1.25. Besides, the cell count in experiment [12] (setting [19]) came to 10900; in experiment [12] (setting [20]), 12200. Besides, the remaining NAD in experiment [14] is 10 nM (inactive).

Consider `CN1C[C@@H](NS(=O)(=O)N(C)C)C[C@@H]2c3cccc4c3c(cn4C)C[C@H]21`, for which the parasite load remaining in [16] was 32.6% (inactive). Further, the viability in experiment [16] was determined as 102%. The nuclear beta-catenin stimulation in experiment [3] (at 10 µM) was 0.4% (inactive); in experiment [3] (stimulation, at 2 µM), 1.4%. The insulin secretion stimulation in experiment [4] is 3.7% (inactive). For the same molecule, the viability decrease in experiment [5] was 9.6% (inactive). The tube area decrease in experiment [6] is -8.8% (inactive). Also, the GLP1 secretion stimulation in experiment [7] was 4.1% (inactive). Further, in experiment [8], the inhibition of viability is 36.4% (inactive). For the same molecule, the viability decrease (inhibition) is 48% (inactive) in experiment [9] and 9% (inactive) in experiment [10]. For the same molecule, the remaining activity in experiment [11] is 113% (inactive). Moreover, the fold change in experiment [12] (stronger effect = lower value) is 0.878 (inactive); in [12] (setting [18]), 1.21. Also, the cell count in experiment [12] (setting [19]) was found to be 9040; in experiment [12] (setting [20]), 10300. The z-score is 0.531 (inactive) in experiment [13] (setting [21]), 0.143 in experiment [13] (setting [22]) and 0.405 (inactive) in experiment [15].

In the case of `O=C1NCN(c2ccccc2)C12CCN(CC1COc3ccccc3O1)CC2` (stereo not given), the parasite load remaining in experiment [16] was 34.8% (inactive). Besides, the viability in experiment [16] was 103%. Also, the inhibition in experiment [1] was -6% (inactive). Moreover, in experiment [2], the fluorescence ratio (interference) was 0.9 (inactive). Also, the nuclear beta-catenin stimulation in [3] (at 10 µM) was -0.5% (inactive); in experiment [3] (stimulation, at 2 µM) it was 0.8%. Also, the insulin secretion stimulation in experiment [4] is 1.2% (inactive). For the same molecule, in experiment [5], the viability decrease is -65.9% (inactive). Also, the tube area decrease in experiment [6] was 5.4% (inactive). In [7], the GLP1 secretion stimulation was 0.9% (inactive). Further, the inhibition of viability in experiment [8] is 17.3% (inactive). In addition, the viability decrease (inhibition) is 28.7% (inactive) in experiment [9] and 3.2% (inactive) in experiment [10]. For the same molecule, the remaining activity in experiment [11] was 93.6% (inactive). In addition, the fold change in experiment [12] (stronger effect = lower value) is 1.02 (inactive) and 0.89 (inactive) and 0.887 (inactive); in experiment [12] (setting [18]), 1.92 and 0.981 and 1.04. Besides, the cell count in experiment [12] (setting [19]) was 9490 and 8620 and 9600; in [12] (setting [20]), 9350 and 9690 and 10800. Besides, the z-score was 0.415 (inactive) in experiment [13] (setting [21]); 1.51 in experiment [13] (setting [22]); 0.48 (inactive) and 0.105 (inactive) and 0.78 (inactive) in experiment [15].

In the case of `C[N+]1(C)[C@@H]2CC[C@H]1CC(OC(=O)C(CO)c1ccccc1)C2` (stereo not given in full), the nuclear beta-catenin stimulation is 0.5% (inactive) in experiment [3] (at 10 µM) and -0.7% in experiment [3] (stimulation, at 2 µM). For the same molecule, in [4], the insulin secretion stimulation is 3.3% (inactive). Besides, in [5], the viability decrease is -5.8% (inactive). The tube area decrease in [6] was -7.8% (inactive). The GLP1 secretion stimulation in experiment [7] was 2.8% (inactive). The inhibition of viability in experiment [8] was 12.1% (inactive). Further, the viability decrease (inhibition) in [9] is -13.2% (inactive); in experiment [10], 13.1% (inactive). In experiment [11], the remaining activity is 93.2% (inactive). Moreover, the remaining NAD in experiment [14] was 10 nM (inactive).
